SMILES strings stand for the structures. This is part of a sample that, as a whole, favours compounds with a hit. Of some 83,000 tested, about 20% had one in any assay.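 Activity criterion: percent growth below 10, measured after cells in 96-well plates were exposed to a single compound concentration for 48 hours.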 Unmarked numbers belong to inactive results.

The first assay concerns U251 CNS. As to the kind of experiment: NCI-60 one-dose screen, 48 h (100 = growth as untreated, 0 = no growth, -100 = all killed). Conditions: 10 µM unless noted.
As to `Nc1nc(Cl)cc(Cl)n1`, the growth was 102%.
Same read-out and setting: the result for `CCCCCCCCCCCCCCCCOc1ccccc1NC(=O)CC(C)=O` reads 99.3%; that for `Cc1cc(Cc2ccccc2)c(O)c(Cc2ccccc2)c1`, 86.5%; that for `Nc1cc(N)ncn1`, 104%.
Still for that read-out and setting: under `CC(C)(C)NCCC(O)c1cc(C(F)(F)F)nc2c(C(F)(F)F)cccc12` (centres undefined) stands 54.3%; under `C=C(OC(C)=O)c1ccccc1`, 89.8%.
`O=Cc1c(O)c2ccccc2[nH]c1=O`: the growth was 94.3%.
As for `CN=S(=O)(OCCCCCOS(=O)(=NC)c1ccc(C)cc1)c1ccc(C)cc1` (centres undefined), the growth was 93.8%.
On the same count and under the same terms, the result for `CCOC(=O)c1c(C)[nH]c(C)c1C=O` reads 88.2%; that for `O=C(NCc1ccccc1)/C(=C/c1ccccc1)NC(=O)c1ccccc1`, 93.4%.
Same read-out and setting: under `O=c1cc(Cl)nc2ccccn12` stands 107%; under `Oc1cc(O)c2c(c1)O[C@H](c1ccc(O)c(O)c1)[C@@H](O)C2`, 97.9%; under `CCOP(=O)(NC(c1ccccc1)c1ccccc1)OCC`, 105%.
Same read-out and setting: under `Cc1ccc2nc(N)nnc2c1` stands 111%; under `Cc1ccc(S(N)(=O)=O)cc1Cl`, 103%.
On to `Nc1cc2ccccc2c(O)c1O`, for which the growth is 40.2%.
On the same count and under the same terms, the result for `CC(C)N1CC(=O)N2CSCC2C1=O` (centres undefined) reads 105%.
As for `CCOC(=N)CC(=O)Nc1cccc(C)c1Cl`, the growth is 103%.
The same measure, in the same setting: under `Cc1cc2c(C(C)C)c(O)c(O)c(C=Nc3ccccc3[N+](=O)[O-])c2c(O)c1-c1c(C)cc2c(C(C)C)c(O)c(O)c(C=Nc3ccccc3[N+](=O)[O-])c2c1O` stands 54.2%; under `Cc1cc(C(=O)NN)c(C#N)c(=O)[nH]1`, 104%.
Still for that read-out and setting: the result for `COC1OC(CO)C(OC)C(O)C1O` (centres undefined) reads 99.6%; that for `CCOC(=O)/C(O)=C(\C=N\C(=S)Nc1ccc(Cl)c(Cl)c1)C(=O)OCC`, 98.2%.
As for `O=C(c1ccccc1)c1ccc(-c2ccc(O)cc2)cc1`, the growth is 37.3%.
Turning to `CC(=O)C1C(=O)C(=O)N(c2cccc([N+](=O)[O-])c2)C1=O` (centres undefined), the growth was 97.3%.
Still for that read-out and setting: the result for `CCOC(OCC)C(=O)c1ccccc1` reads 95%; that for `Cc1ccc(O)c(N)c1`, 103%.
`COC(=O)c1ccccc1C(=O)c1c(C)cc(C)cc1C`: the growth is 91.2%.
In the case of `COc1cc(-c2ccc(NC(=O)CC(C)=O)c(OC)c2)ccc1NC(=O)CC(C)=O`, the growth is 89.6%.
In the case of `Oc1cccc(CNC2CCCCC2)c1`, the growth was 106%.
The same measure, in the same setting: the result for `COc1ccc(C(=O)C(=O)c2ccccc2)cc1` reads 101%; that for `CSc1cnc2ccccc2n1`, 94.1%.
Still for that read-out and setting: under `Nc1ccc2c(c1)Cc1cc(N)c(N)cc1-2` stands 86%.
Consider `CCCCN(C(=O)CC)c1ccccc1`, for which the growth was 97.6%.
Still for that read-out and setting: under `Nc1c(Br)cc(O)c2c1C(=O)c1ccccc1C2=O` stands 92%; under `CC(=O)N(C(C)=O)c1ccc(C)cc1`, 97.6%; under `Cc1cc(CC(=O)NCCO)n(CCO)c(=O)c1`, 97.9%.
On to `CCOC(=O)c1ccc(NC(C)=O)o1`, for which the growth was 94.1%.

Another assay deals with PC-3 prostate. The assay is described as above. Conditions: 10 µM unless noted.
Consider `Nc1nc(Cl)cc(Cl)n1`, for which the growth is 98.5%.
Same read-out and setting: the result for `CCCCCCCCCCCCCCCCOc1ccccc1NC(=O)CC(C)=O` reads 75.4%.
The same measure, in the same setting: under `Cc1cc(Cc2ccccc2)c(O)c(Cc2ccccc2)c1` stands 88.3%; under `Nc1cc(N)ncn1`, 97.7%; under `CC(C)(C)NCCC(O)c1cc(C(F)(F)F)nc2c(C(F)(F)F)cccc12` (centres undefined), 55.3%.
Same read-out and setting: under `C=C(OC(C)=O)c1ccccc1` stands 79.4%.
On to `O=Cc1c(O)c2ccccc2[nH]c1=O`, for which the growth was 94.4%.
Still for that read-out and setting: the result for `CN=S(=O)(OCCCCCOS(=O)(=NC)c1ccc(C)cc1)c1ccc(C)cc1` (centres undefined) reads 75.6%; that for `CCOC(=O)c1c(C)[nH]c(C)c1C=O`, 82.7%; that for `O=C(NCc1ccccc1)/C(=C/c1ccccc1)NC(=O)c1ccccc1`, 88.5%.
With `O=c1cc(Cl)nc2ccccn12`, the growth is 96.7%.
Still for that read-out and setting: the result for `Oc1cc(O)c2c(c1)O[C@H](c1ccc(O)c(O)c1)[C@@H](O)C2` reads 93.3%; that for `CCOP(=O)(NC(c1ccccc1)c1ccccc1)OCC`, 82.6%; that for `Cc1ccc2nc(N)nnc2c1`, 96%.
Same read-out and setting: under `Cc1ccc(S(N)(=O)=O)cc1Cl` stands 99.3%.
Regarding `Nc1cc2ccccc2c(O)c1O`, the growth was 43.7%.
Same read-out and setting: the result for `CC(C)N1CC(=O)N2CSCC2C1=O` (centres undefined) reads 101%; that for `CCOC(=N)CC(=O)Nc1cccc(C)c1Cl`, 93.6%.
Turning to `Cc1cc2c(C(C)C)c(O)c(O)c(C=Nc3ccccc3[N+](=O)[O-])c2c(O)c1-c1c(C)cc2c(C(C)C)c(O)c(O)c(C=Nc3ccccc3[N+](=O)[O-])c2c1O`, the growth is 65.1%.
Still for that read-out and setting: the result for `Cc1cc(C(=O)NN)c(C#N)c(=O)[nH]1` reads 91.1%.
The same measure, in the same setting: the result for `COC1OC(CO)C(OC)C(O)C1O` (centres undefined) reads 103%; that for `CCOC(=O)/C(O)=C(\C=N\C(=S)Nc1ccc(Cl)c(Cl)c1)C(=O)OCC`, 86.9%.
Still for that read-out and setting: under `O=C(c1ccccc1)c1ccc(-c2ccc(O)cc2)cc1` stands 76.8%; under `CC(=O)C1C(=O)C(=O)N(c2cccc([N+](=O)[O-])c2)C1=O` (centres undefined), 98.2%; under `CCOC(OCC)C(=O)c1ccccc1`, 85%.
For the compound `Cc1ccc(O)c(N)c1`, the growth is 94.7%.
Still for that read-out and setting: the result for `COC(=O)c1ccccc1C(=O)c1c(C)cc(C)cc1C` reads 90%.
Still for that read-out and setting: under `COc1cc(-c2ccc(NC(=O)CC(C)=O)c(OC)c2)ccc1NC(=O)CC(C)=O` stands 95.1%.
`Oc1cccc(CNC2CCCCC2)c1`: the growth was 99.8%.
The same measure, in the same setting: under `COc1ccc(C(=O)C(=O)c2ccccc2)cc1` stands 104%; under `CSc1cnc2ccccc2n1`, 89.6%.
As to `Nc1ccc2c(c1)Cc1cc(N)c(N)cc1-2`, the growth is 96.3%.
On to `CCCCN(C(=O)CC)c1ccccc1`, for which the growth was 103%.
On the same count and under the same terms, under `Nc1c(Br)cc(O)c2c1C(=O)c1ccccc1C2=O` stands 84.6%.
On the same count and under the same terms, the result for `CC(=O)N(C(C)=O)c1ccc(C)cc1` reads 93.7%.
Regarding `Cc1cc(CC(=O)NCCO)n(CCO)c(=O)c1`, the growth was 104%.
Same read-out and setting: under `CCOC(=O)c1ccc(NC(C)=O)o1` stands 95.8%.

The record behind these values is PubChem BioAssay (NCI).
